In PubChem BioAssay (NCI):
Compounds without any hit were thinned out: in the full panel of roughly 83,000, 20% have a hit.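 Plates (96-well) were seeded with cells, treated with compound at one concentration, and incubated for 48 hours before percent growth was determined.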 Activity calls are given as the source filed them. The calls were made as follows: active = growth percent below 10; inactive = the rest.

Assays:
Assay in all cases: NCI-60 one-dose screen, 48 h (100 = growth as untreated, 0 = no growth, -100 = all killed)
Conditions in all cases: 10 µM unless noted
DU-145 prostate = system: DU-145 prostate
K-562 leukemia = system: K-562 leukemia
MALME-3M melanoma = system: MALME-3M melanoma
MDA-MB-231 breast = system: MDA-MB-231 breast
RXF 393 renal = system: RXF 393 renal
SF-268 CNS = system: SF-268 CNS
SF-539 CNS = system: SF-539 CNS
UACC-257 melanoma = system: UACC-257 melanoma
M14 melanoma = system: M14 melanoma
HCT-15 colon = system: HCT-15 colon
HT29 colon = system: HT29 colon
SNB-75 CNS = system: SNB-75 CNS
SNB-19 CNS = system: SNB-19 CNS
U251 CNS = system: U251 CNS
PC-3 prostate = system: PC-3 prostate
SK-MEL-5 melanoma = system: SK-MEL-5 melanoma
UACC-62 melanoma = system: UACC-62 melanoma
LOX IMVI melanoma = system: LOX IMVI melanoma
SK-MEL-28 melanoma = system: SK-MEL-28 melanoma
SF-295 CNS = system: SF-295 CNS

Measured: growth

Nc1nc(I)c2ncn(C3OC(CO)C(O)C3O)c2n1 (stereo not drawn)
inactive: DU-145 prostate 107% | K-562 leukemia 118% | MALME-3M melanoma 142% | MDA-MB-231 breast 101% | RXF 393 renal 78.4% | SF-268 CNS 107% | SF-539 CNS 102% | UACC-257 melanoma 103% | M14 melanoma 102% | HCT-15 colon 104% | HT29 colon 141% | SNB-75 CNS 130% | SNB-19 CNS 102% | U251 CNS 100% | PC-3 prostate 124% | SK-MEL-5 melanoma 102% | UACC-62 melanoma 90.4% | LOX IMVI melanoma 93.5% | SK-MEL-28 melanoma 126%

CCOC(=O)c1sc2ccc(NCc3nc[nH]c3C)cc2c1NC(=O)c1cc(OC)c(OC)c(OC)c1
inactive: DU-145 prostate 86.7% | K-562 leukemia 44.2% | MALME-3M melanoma 80.1% | MDA-MB-231 breast 73.3% | RXF 393 renal 79.2% | SF-268 CNS 98% | SF-295 CNS 97.3% | SF-539 CNS 91.7% | M14 melanoma 96.8% | HCT-15 colon 92.7% | HT29 colon 88.9% | SNB-75 CNS 92.8% | SNB-19 CNS 93% | U251 CNS 92.3% | PC-3 prostate 85% | SK-MEL-5 melanoma 96.9% | UACC-62 melanoma 92.9% | LOX IMVI melanoma 67.9% | SK-MEL-28 melanoma 83%

O=C(CC1Sc2ccccc2NC1=O)NNc1ccc(F)cc1 (stereo not drawn)
inactive: DU-145 prostate 98% | K-562 leukemia 13.6% | MALME-3M melanoma 112% | MDA-MB-231 breast 84.9% | SF-268 CNS 72.1% | SF-295 CNS 31% | SF-539 CNS 94.8% | UACC-257 melanoma 92.4% | M14 melanoma 31.3% | HCT-15 colon 60.5% | HT29 colon 98.5% | SNB-75 CNS 73.3% | SNB-19 CNS 84.5% | U251 CNS 85.2% | PC-3 prostate 52.5% | SK-MEL-5 melanoma 106% | UACC-62 melanoma 40% | LOX IMVI melanoma 18.5% | SK-MEL-28 melanoma 123%

O=C1CSC(c2ccccc2O)N1c1nnc(Cn2cnnc2)o1 (stereo not drawn)
inactive: DU-145 prostate 105% | K-562 leukemia 82.6% | MALME-3M melanoma 96.2% | MDA-MB-231 breast 73.7% | SF-268 CNS 82.9% | SF-295 CNS 94% | SF-539 CNS 89.7% | UACC-257 melanoma 96.4% | M14 melanoma 69% | HCT-15 colon 66.2% | HT29 colon 99.1% | SNB-75 CNS 66.8% | SNB-19 CNS 90.4% | U251 CNS 79.7% | PC-3 prostate 79.4% | SK-MEL-5 melanoma 95.1% | UACC-62 melanoma 90.8% | LOX IMVI melanoma 78.5% | SK-MEL-28 melanoma 102%

CC(/C=N/NC(=O)c1cc(-c2ccco2)[nH]n1)=C\c1ccccc1
inactive: DU-145 prostate 101% | K-562 leukemia 86.6% | MALME-3M melanoma 91.3% | MDA-MB-231 breast 102% | SF-268 CNS 93.9% | SF-295 CNS 69.9% | SF-539 CNS 102% | UACC-257 melanoma 89.9% | M14 melanoma 95% | HCT-15 colon 93.2% | HT29 colon 113% | SNB-75 CNS 66.8% | SNB-19 CNS 100% | U251 CNS 96.7% | PC-3 prostate 92.1% | SK-MEL-5 melanoma 98.8% | UACC-62 melanoma 94% | LOX IMVI melanoma 97.9% | SK-MEL-28 melanoma 104%

Clc1ccc(-c2nnc(-c3ccco3)o2)cc1
inactive: DU-145 prostate 99.5% | K-562 leukemia 93.3% | MALME-3M melanoma 113% | MDA-MB-231 breast 99% | SF-268 CNS 101% | SF-295 CNS 112% | SF-539 CNS 106% | UACC-257 melanoma 93.5% | M14 melanoma 101% | HCT-15 colon 112% | HT29 colon 105% | SNB-75 CNS 89.1% | SNB-19 CNS 90.6% | U251 CNS 98.7% | PC-3 prostate 96.7% | SK-MEL-5 melanoma 108% | UACC-62 melanoma 93.9% | LOX IMVI melanoma 97.8% | SK-MEL-28 melanoma 125%

NC(=O)CC1(O)C=C(Br)C(=O)C(Br)=C1
inactive: DU-145 prostate 105% | MDA-MB-231 breast 113% | SF-268 CNS 89.3% | SF-295 CNS 115% | SF-539 CNS 96.1% | UACC-257 melanoma 80.9% | HT29 colon 75.8% | SNB-75 CNS 76.4% | SNB-19 CNS 106% | U251 CNS 95.6% | SK-MEL-5 melanoma 92.7% | UACC-62 melanoma 108% | LOX IMVI melanoma 86.1% | SK-MEL-28 melanoma 21.5%
active: K-562 leukemia -29.6% | MALME-3M melanoma -34.3% | RXF 393 renal -32.6%

COc1ccc(C(=O)/C=C/c2cc3c(c(OC)c2)OCC(=O)N3)cc1
inactive: MALME-3M melanoma 88.4% | MDA-MB-231 breast 67.7% | RXF 393 renal 49.7% | SF-268 CNS 21.4% | SF-295 CNS 88.7% | UACC-257 melanoma 91.6% | HCT-15 colon 33.4% | HT29 colon 19.2% | SNB-75 CNS 20.7% | U251 CNS 67.6% | PC-3 prostate 49.6% | SK-MEL-5 melanoma 84.2% | UACC-62 melanoma 85.3% | LOX IMVI melanoma 40.1% | SK-MEL-28 melanoma 73.1%
active: DU-145 prostate -20.7% | K-562 leukemia 7.5% | SF-539 CNS 7.09%

CC1=CC(=O)C(C(C)C)=CC1=Nc1cc(Br)c(O)c(Br)c1
inactive: MALME-3M melanoma 96.6% | SF-268 CNS 27% | SF-295 CNS 17% | UACC-257 melanoma 95.5% | HCT-15 colon 21% | HT29 colon 66.2% | SNB-75 CNS 27.1% | SNB-19 CNS 42.1% | SK-MEL-5 melanoma 13.9% | UACC-62 melanoma 22.7% | LOX IMVI melanoma 24% | SK-MEL-28 melanoma 42.6%
active: DU-145 prostate 3.08% | K-562 leukemia 0.315% | MDA-MB-231 breast 7.91% | RXF 393 renal 5.99% | SF-539 CNS -33.6% | U251 CNS 5.45%

CC/C=C/[C@@H]1C=C[C@@H]2CCC[C@H]2[C@@H]1CC[C@H](O)[C@H](C)N
active: DU-145 prostate -12.9% | K-562 leukemia -18.6% | MALME-3M melanoma -80.2% | MDA-MB-231 breast -22.5% | SF-295 CNS -71.3% | SF-539 CNS -67.6% | UACC-257 melanoma -71.5% | M14 melanoma -76.4% | HCT-15 colon -73.8% | HT29 colon 2.11% | SNB-19 CNS -41.2% | U251 CNS -79.7% | SK-MEL-5 melanoma -92.8% | UACC-62 melanoma -42.1% | LOX IMVI melanoma -91.6% | SK-MEL-28 melanoma -87.1%
inactive: SF-268 CNS 29.2% | SNB-75 CNS 22.4% | PC-3 prostate 30.4%

Cn1ncc2c(Nc3ccc(Br)cc3)nc(Nc3ccc(Br)cc3)nc21
inactive: DU-145 prostate 68.3% | K-562 leukemia 11.4% | MALME-3M melanoma 55.4% | MDA-MB-231 breast 17.7% | RXF 393 renal 64.1% | SF-268 CNS 57.6% | SF-295 CNS 40.2% | SF-539 CNS 64.9% | UACC-257 melanoma 82.6% | HCT-15 colon 22.4% | HT29 colon 33.4% | SNB-75 CNS 66.9% | SNB-19 CNS 71.4% | U251 CNS 33.4% | SK-MEL-5 melanoma 47.6% | UACC-62 melanoma 56.1% | SK-MEL-28 melanoma 50.1%
active: LOX IMVI melanoma -5.28%

O=C1CSC(c2ccc(O)cc2)N1c1nnc(Cn2cnnc2)o1 (stereo not drawn)
inactive: DU-145 prostate 93.3% | K-562 leukemia 45.3% | MALME-3M melanoma 54.1% | MDA-MB-231 breast 94.8% | SF-268 CNS 70.3% | SF-295 CNS 38.6% | SF-539 CNS 97.6% | UACC-257 melanoma 96.9% | M14 melanoma 94.6% | HCT-15 colon 110% | HT29 colon 55.8% | SNB-75 CNS 53.8% | SNB-19 CNS 97.9% | U251 CNS 110% | PC-3 prostate 88.7% | SK-MEL-5 melanoma 105% | UACC-62 melanoma 97.2% | LOX IMVI melanoma 99.9% | SK-MEL-28 melanoma 77.9%

O=[N+]([O-])c1cccc(/C=C/c2ccccn2)c1
inactive: DU-145 prostate 78.3% | K-562 leukemia 67.4% | MALME-3M melanoma 114% | MDA-MB-231 breast 87.3% | RXF 393 renal 69.3% | SF-268 CNS 76.9% | SF-295 CNS 71.1% | SF-539 CNS 68.6% | UACC-257 melanoma 102% | HCT-15 colon 42.7% | HT29 colon 98% | SNB-75 CNS 58.3% | U251 CNS 38.4% | SK-MEL-5 melanoma 79% | UACC-62 melanoma 86.1% | LOX IMVI melanoma 102% | SK-MEL-28 melanoma 128%

CN(C)c1ccc(-c2cc(-c3ccc(Nc4nc(Nc5ccccc5)nc(Nc5ccc(Cl)cc5)n4)cc3)nc(N)n2)cc1
inactive: DU-145 prostate 61.4% | K-562 leukemia 10.8% | MALME-3M melanoma 57% | MDA-MB-231 breast 41.8% | RXF 393 renal 53.8% | SF-268 CNS 50.8% | SF-295 CNS 36.5% | SF-539 CNS 60.8% | UACC-257 melanoma 55.3% | HCT-15 colon 34.4% | HT29 colon 34.2% | SNB-75 CNS 48.2% | SNB-19 CNS 66.8% | U251 CNS 29.6% | SK-MEL-5 melanoma 31.3% | UACC-62 melanoma 49.9% | LOX IMVI melanoma 38.1% | SK-MEL-28 melanoma 75.4%

COc1ccc(/C(C)=C(\c2ccc(Cl)cc2)c2ccc(OCCCN(C)C)cc2)cc1F
inactive: DU-145 prostate 73.5% | MALME-3M melanoma 17.2% | MDA-MB-231 breast 73.7% | SF-268 CNS 81.8% | SF-295 CNS 53.5% | SF-539 CNS 44.9% | UACC-257 melanoma 17.1% | SNB-75 CNS 70.6% | SNB-19 CNS 67% | U251 CNS 38.5% | PC-3 prostate 59.2% | SK-MEL-5 melanoma 84.1% | UACC-62 melanoma 45.7% | SK-MEL-28 melanoma 37.8%
active: K-562 leukemia -0.587% | HCT-15 colon 7.7% | HT29 colon 3.41% | LOX IMVI melanoma -74.1%

CC(=O)Nc1ccc(-c2cc3c(NCc4ccc(F)cc4)ncnc3s2)cc1
inactive: DU-145 prostate 86.3% | K-562 leukemia 86.8% | MALME-3M melanoma 59.5% | MDA-MB-231 breast 83% | SF-268 CNS 68% | SF-295 CNS 82.6% | SF-539 CNS 56.6% | UACC-257 melanoma 86.8% | HCT-15 colon 88.8% | HT29 colon 102% | SNB-75 CNS 70.1% | SNB-19 CNS 57.8% | U251 CNS 77.6% | PC-3 prostate 81% | UACC-62 melanoma 73% | LOX IMVI melanoma 82.4% | SK-MEL-28 melanoma 93.5%
